High-throughput results as filed in PubChem.
PfHsp90 yeast 2: growth inhibition of yeast expressing Plasmodium Hsp90. AID 504621. inhibition, % at 9.4 µM. 310,000 compounds, 0.32% hits. S. cerevisiae expressing PfHsp90, BacTiter-Glo ATP, 48 h; yeast lacking PDR1 and PDR3 efflux regulators;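 active = every replicate shows inhibition above about 80%, whatever the replicate mean, limit read from the data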;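 also: 0% = DMSO neutral controls and 100% = 20 µM radicicol positive controls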
V-ATPase pH: yeast V-ATPase proton transport regulation by pHLuorin; S. cerevisiae, pHLuorin cytosolic pH fluorescence; response, % at 10 µM; 350,000 compounds, 0.37% hits; AID 504577; in the data active = response mostly above about 7.3%, no sharp cut-off; inactive = mostly below about 5.4%; also: actives read high
tim10-1 inh: tim10-1 yeast growth inhibition | inhibition, % at 20 µM | 330,000 compounds, 2.2% hits | S. cerevisiae tim10-1 ts strain growth, BacTiter-Glo, 24 h;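 active = inhibition of at least 40%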;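 also: mutant grown at 25 °C; 0% = DMSO wells with yeast and 100% = wells holding no yeast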
tim23-1 inh: growth inhibitors of tim23-1 mutant yeast; S. cerevisiae tim23-1 growth, BacTiter-Glo luminescence, 24 h; inhibition, % at 20 µM; 330,000 compounds, 1.3% hits;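 active = growth inhibition of the mutant yeast at or above 50%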;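 also: temperature-sensitive mutant grown at 25 °C; plate controls were DMSO-treated mutant yeast for no effect and medium wells lacking yeast for full effect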
TIM10 inh: growth inhibitors of TIM10 yeast strain. S. cerevisiae TIM10 strain growth, BacTiter-Glo luminescence, 24 h. inhibition, % at 10 µM. 330,000 compounds, 1.4% hits. AID 463195;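 active = inhibition of 40% or more at the single tested concentration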;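 also: wild-type TIM10 isogenic control strain grown at permissive 25 °C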
tim10-1 conf: tim10-1 yeast growth inhibition, confirmed. shares compounds with tim10-1 inh. S. cerevisiae tim10-1 ts strain growth, BacTiter-Glo, 24 h. inhibition, % at 20 µM. 7,400 compounds, 56% hits. AID 463213;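 active = inhibition of yeast growth at or above a set limit in either of two repeat tests at 20 µM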;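 also: tim10-1 mutant grown at permissive 25 °C to find synthetic lethal compounds; 0% = DMSO yeast wells and 100% = medium wells without yeast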
* marks the source's active call; other numbers are inactive results; . = not tested or not shown. Only some compounds are listed: those with a hit (about 3.7% of all), similar ones and a draw of the others.

SMILES	PfHsp90 yeast 2	V-ATPase pH	tim10-1 inh	tim23-1 inh	TIM10 inh	others
CC(C)(C)c1cc([N+](=O)[O-])cc(C(C)(C)C)c1O	.	.	49*	43	25	tim10-1 conf=44*
NCC(CC(=O)O)C1CCCCC1 (centres undefined)	.	2	2	12	1
N=c1c2c(n(Cc3ccc(Cl)cc3Cl)c3c1CCC3)CCCC2	-5	13*	-46	-221	-29
Cc1cccc(N=C2c3cc([N+](=O)[O-])ccc3-c3c2cc([N+](=O)[O-])cc3[N+](=O)[O-])c1	107*	9	.	.	.
N#Cc1ccc(CN2Cc3ccccc3-n3nncc3C2)cc1	.	4	.	.	.
COc1cccc(C2CCN(CC(=O)Nc3cc(Cl)ccc3OC)CC2O)c1 (centres undefined)	-37	-1	41*	25	2	tim10-1 conf=4
S=C1CN=C(c2ccccc2)c2cc(Cl)ccc2N1	39	25*	14	24	24
CCCNC(=O)N1[C@H]2CC[C@@H]1C(C(=O)OC)=C(c1ccc(F)cc1F)C2	-8	0	6	12	-7
CN1CCN(/N=C/c2c(O)n(CCC3=CCCCC3)c(=S)[nH]c2=O)CC1	3	0	14	12	10
CCC(C)N1C(=O)NC(=O)C2(Cc3c(ccc4ccccc34)N(C)C2)C1=O (centres undefined)	1	-3	45*	31	23	tim10-1 conf=31*
CC(C(=O)c1ccc(Cl)cc1Cl)n1cncn1 (centres undefined)	1	0	20	0	0
CCCCn1c(O)c(C(CC)=Nc2ccc(OC)cc2OC)c(=O)[nH]c1=O	-21	6	41*	35	21	tim10-1 conf=16
COc1cc2c(c(OC)c1OC)-c1ccc(SC)c(=O)cc1C(N)CC2 (centres undefined)	-15	-4	.	.	.
CC(C)n1c(O)c(C2c3cc(Cl)ccc3Oc3[nH]c(=O)n(C(C)C)c(=O)c32)c(=O)[nH]c1=O (centres undefined)	-7	18*	.	.	.
O=C1C=CC(=O)C2C1C1(Cl)C(Cl)=C(Cl)C2(Cl)C1(Cl)Cl (centres undefined)	92*	1	.	.	.
CC(=NC(C)c1ccccc1)c1c(O)[nH]c(=O)[nH]c1=O (centres undefined)	-3	3	3	13	-3
CC(=O)Nc1cc(C(=O)N2CCC3(CC2)OCCO3)ccc1S(=O)(=O)c1ccc(C)cc1	7	1	-17	-3	-2
C[C@]12CCC(=O)C=C1CC[C@@H]1C2CC[C@]2(C)C(=O)CCC12 (some centres undefined)	-5	1	12	33	1
CCOC(=O)C1(c2ccccc2)Oc2ccccc2C(c2ccc(OC)cc2)=C1C(=O)OC (centres undefined)	4	-2	16	30	1
O=C1NC(=O)N(CCc2ccc(F)cc2)C(=O)/C1=C/c1cccs1	.	3	52*	44	1	tim10-1 conf=-6
COc1cccc(Oc2coc3cc(OC(=O)N(C)C)ccc3c2=O)c1	-7	0	17	11	4
CN(C)C=C1C(=O)N(C2CCCCC2)C(=O)N(C2CCCCC2)C1=O	.	-8	-32	34	14
CC(C(=O)Nc1ccc(Br)cc1C(=O)c1ccccc1)N1CCOCC1 (centres undefined)	-19	4	41*	13	27	tim10-1 conf=25
CCOc1ccc(-n2c(-c3cccs3)nc3ccccc3c2=O)cc1	-9	-2	-2	-4	9
CC1=NNC(=O)C1Br (centres undefined)	-3	7	.	.	.
SMILES	PfHsp90 yeast 2	V-ATPase pH	tim10-1 inh	tim23-1 inh	TIM10 inh	others
COC(=O)C1=C(N)Oc2c(c(=O)oc3ccccc23)C1c1cccnc1 (centres undefined)	19	27*	-2	7	-4
CCCCCCn1c(O)c(C=NCCCn2ccnc2)c(=O)[nH]c1=O	-10	-1	12	11	-9
O=C1NC(=S)N(c2ccccc2)C(=O)/C1=C/c1ccco1	0	7.6*	12	23	-3
Cn1c(O)c(C(c2ccccn2)c2c(O)n(C)c(=S)n(C)c2=O)c(=O)n(C)c1=S	-18	2	9	9	-18
Cc1cc(-c2ccccc2)cc(-c2ccccc2)[n+]1CCc1ccccc1	3	0	14	-4	15
Cc1ccc(/C=C2/Sc3ccc(C(=O)N4CCC5(CC4)OCCO5)cc3NC2=O)cc1	1	0	47*	40	23	tim10-1 conf=20
N[C@@H](Cc1c[nH]c2ccccc12)c1nnc(SCc2ccc(F)cc2)o1	.	2	.	.	.
Cn1c(O)c(C(c2ccncc2)c2c(O)n(C)c(=S)n(C)c2=O)c(=O)n(C)c1=S	.	0	42*	11	-17	tim10-1 conf=14
CCC(=O)c1ccc(OC(=O)N(C)c2ccccc2)cc1	-7	0	2	7	0
COc1ccc(C2=NCC(=S)Nc3ccc(Cl)cc32)cc1OC	-10	-2	-3	1	8
CCn1nc(-c2cccs2)nc2c(=O)n(C)c(=O)nc1-2	108*	4	.	.	.
O=C(CCN1CCOCC1)NCC(=O)Nc1ccc(Br)cc1C(=O)c1ccccc1	9	3	-4	18	9
CCCCCCCCCCCCCCCC[n+]1ccccc1	114*	7	.	.	.
CCN(CC)c1ccc(/C=C/[N+](=O)[O-])cc1	12	3	-7	44	4
Cc1cc(/C=C2\C(=O)NC(=O)N(c3ccc(Br)cc3)C2=O)c(C)n1-c1cc(C(=O)O)cc(C(=O)O)c1	-18	3	4	-4	1
COc1cc2c(cc1OC)C13CCN4CC5=CCOC(CC(=O)O)C(C5CC41)C3N2 (centres undefined)	-8	-1	.	.	.
COc1ccc(CN2C(=O)C(CC(=O)NCc3ccco3)CC(C(=O)N(C)C)=C2C)cc1 (centres undefined)	.	0	.	.	.
COc1ccc2c(c1)CC1(CN2C)C(=O)NC(=O)N(CCc2ccccc2)C1=O (centres undefined)	-11	2	3	22	-11
CC[C@H](C)/C=C(C)/C=C/C1=CC2=C(Cl)C(=O)[C@](C)(OC(C)=O)C(=O)C2=CO1	105*	2	18	34	21
O=C1/C(=C\c2cc3c(cc2Br)OCO3)N2CCC1CC2	1	6	53*	48	28	tim10-1 conf=38*
Clc1ccc(COC(Cn2ccnc2)c2ccc(Cl)cc2Cl)c(Cl)c1 (centres undefined)	81*	-3	-7	36	-66
C[CH2][Hg][S]c1ccccc1C(=O)O	109*	12	-24	35	31
Clc1ccc(C[n+]2c(-c3ccccc3)cc(-c3ccccc3)cc2-c2ccccc2)cc1	18	1	45*	31	37	tim10-1 conf=38*
N#Cc1cc2c(nc1SCC(=O)Nc1cc(Cl)ccc1Cl)C1CCN2CC1	13	-5	40*	21	11	tim10-1 conf=23
Cn1c(O)c(C(=Nc2ccc(F)cc2)c2ccccc2Cl)c(=O)n(C)c1=O	106*	-4	-12	22	-4
CCOC(=O)NC1CCc2cc(OC)c(OC)c(OC)c2-c2ccc(OC)c(=O)cc21 (centres undefined)	-20	1	.	.	.
COc1cc(C=NNC(=S)Nc2ccc(S(=O)(=O)N3CCCCC3)cc2)cc(OC)c1OC	.	3	.	.	.
